Bioassay records as filed in PubChem BioAssay.
CHRM1 agonist: human M1 muscarinic receptor agonism; 360,000 compounds, 0.33% hits; CHO-K1 hM1, Fluo-8 calcium fluorescence, agonist mode; 0% DMSO, 100% acetylcholine EC100; P11229; activation, % at 3 µM;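 active means activation above the run's mean compound activation plus 3 SD, cut at about 16% in these data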;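 further: peak over basal fluorescence ratio within a 140 s kinetic read after compound addition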
Target sequence (P11229 whole entry, looked up): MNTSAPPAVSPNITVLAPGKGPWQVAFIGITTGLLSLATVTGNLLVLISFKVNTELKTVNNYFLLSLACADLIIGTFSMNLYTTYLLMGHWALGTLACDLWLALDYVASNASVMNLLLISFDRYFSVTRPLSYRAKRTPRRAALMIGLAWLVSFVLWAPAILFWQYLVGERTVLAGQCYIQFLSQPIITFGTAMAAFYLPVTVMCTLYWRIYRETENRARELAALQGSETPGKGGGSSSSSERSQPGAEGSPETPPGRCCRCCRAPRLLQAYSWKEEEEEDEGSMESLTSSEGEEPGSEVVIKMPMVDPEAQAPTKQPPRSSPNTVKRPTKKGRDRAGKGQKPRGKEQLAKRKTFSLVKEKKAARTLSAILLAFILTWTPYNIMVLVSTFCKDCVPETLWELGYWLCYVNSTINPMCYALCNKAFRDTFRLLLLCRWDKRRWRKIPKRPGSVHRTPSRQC
CHRM1 PAM: potentiates human M1 receptor response to acetylcholine | P11229 | 360,000 compounds, 0.088% hits | activation, % at 3 µM | CHO-K1 hM1, Fluo-8 calcium fluorescence, ACh EC20; 0% = ACh EC20, 100% = maximal ACh; in the data active means activation above about 19%, passing the limit was not always enough
CHO-K1 Ca ag: counter-screen for M1 agonists: effect in parental CHO-K1 cells. Fluo-8 calcium fluorescence; scaled to maximal ATP response, vehicle zero. activation, % at 3 µM. 360,000 compounds, 0.48% hits; in the data active means activation above about 15%;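 further: untransfected CHO-K1 host cells lacking M1 receptor as counterscreen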
M1 PAM parental: counter-screen for M1 PAMs: effect in parental CHO-K1 cells; 360,000 compounds, 0.02% hits; ATP EC20, Fluo-8 calcium fluorescence; 0% at ATP EC20, 100% at ATP max; activation, % at 3 µM; AID 602247;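 active means activation above the run cutoff, the mean activation of all test compounds plus 3 SD, cut at about 40% in these data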;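 further: peak over basal fluorescence ratio in a 140 s read after ATP addition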
M1 antag: antagonists of human M1 muscarinic receptor; 360,000 compounds, 1.3% hits; CHO-K1 hM1, Fluo-8 calcium fluorescence, ACh EC80 antagonist; inhibition, % at 3 µM; P11229; AID 588852;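 active means percent inhibition above its own plate's cutoff, namely the mean of that plate's compound wells plus 3 SD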;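 further: peak over basal fluorescence ratio during 140 s after agonist addition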
CHO-K1 Ca antag: counter-screen for M1 antagonists: effect in parental CHO-K1 cells | ATP-induced calcium, Fluo-8 fluorescence | inhibition, % at 3 µM | 360,000 compounds, 0.6% hits | AID 602250;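 active means inhibition above a per-plate cutoff, the plate's mean sample inhibition plus 3 SD, cut at about 24% in these data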
Numbers stand for hits; . = inactive; / = no result given. In the library only some 2.4% were active in any assay of this set; here they are far more common.

SMILES	CHRM1 agonist	CHRM1 PAM	CHO-K1 Ca ag	M1 PAM parental	M1 antag	CHO-K1 Ca antag
CC(C)(C)NC(=O)c1nc2ccccc2s1	.	.	.	.	.	.
Cc1ccc(CNC(=S)Nc2cc(C(=O)O)ccc2C)cc1	.	.	.	.	.	31.2
COc1cc(/C=C2\SC(=Nc3ccc(Cl)c(C(=O)O)c3)NC2=O)c(Br)c(Br)c1O	51.4	.	41.9	.	.	26.8
CCOc1ccc(-c2cc(C(=O)NCc3ccc(C(F)(F)F)cc3)[nH]n2)c(C)c1	.	.	.	.	.	.
CN(CC(=O)Nc1c(Cl)cccc1Cl)C(=O)c1cc(-c2cccs2)nn1-c1ccccc1	.	.	.	.	.	.
COc1cc(SC)ccc1C(=O)Nc1ccc2c(c1)OCCO2	.	.	17	.	.	.
Cc1cc(Cl)ccc1OCC(=O)N(Cc1ccco1)C1CCS(=O)(=O)C1 (configuration not stated)	.	.	.	.	.	.
O=C(C1CCN(c2nnc(-n3cccc3)s2)CC1)N1CCCCC1	.	.	.	.	.	.
Cc1ccccc1C(=O)Nc1cccc(C(=O)N/N=C/c2cc(Cl)cc([N+](=O)[O-])c2O)c1	.	.	.	.	.	.
COC(=O)c1cc2c(C)c(C)c3ccccn3c-2c1C(=O)OC	.	.	.	.	.	.
CCOC(=O)COc1nc(-c2ccc(Cl)cc2)cc(-c2ccco2)c1C#N	.	.	.	.	.	.
Cc1ccc(C(=O)N2CCN(C)CC2)cc1S(=O)(=O)N1CCCCCC1	.	.	.	.	.	.
OC(c1ccccc1)(c1nc(/C=C/c2ccc(C(F)(F)F)cc2)cs1)C(F)(F)F (configuration not stated)	.	.	.	.	.	.
OCCC1CN(CCCn2cccn2)CCN1C1CCCCC1 (configuration not stated)	.	.	.	.	.	.
COc1ccc(S(=O)(=O)NCC2CCCN(Cc3ccc(OC)cc3F)C2)cc1 (configuration not stated)	.	.	.	.	.	.
NCCOc1ccc(C23CC4CC(CC(C4)C2)C3)cc1	.	.	16.7	.	.	.
CCOC(=O)c1nnc(-c2cccs2)nc1NC(C)C	.	.	.	.	.	25.4
COc1ccc(NC(=O)c2oc3ccc(S(=O)(=O)N4CCC5(CC4)OCCO5)cc3c2C)cc1	.	.	.	.	34.5	.
C[C@@H]1CN([C@H](C)CO)C(=O)CCCn2nncc2CO[C@H]1CN(C)Cc1ccccc1C(F)(F)F	.	.	.	.	.	.
O=C1c2ccccc2S(=O)(=O)c2cc(C(=O)N(c3ccccn3)c3ccccn3)ccc21	51.0	.	70.5	.	.	.
Cc1ccc(OCC(=O)Nc2ccc(S(=O)(=O)N3CCOCC3)cc2)c([N+](=O)[O-])n1	.	.	.	.	.	.
CCCn1nnnc1NCc1ccc(N2CCCC2)cc1	.	.	.	.	57.7	.
COc1ccccc1CCN1CCCC(CN(C)C(=O)CCC(N)=O)C1 (configuration not stated)	.	.	.	.	.	.
CCCc1nnc(NC(=O)Cn2c(=O)oc3ccccc32)s1	.	.	.	.	.	.
COc1cccc(S(=O)(=O)NC2CCN(C#N)C2)c1 (configuration not stated)	.	.	.	.	.	.
SMILES	CHRM1 agonist	CHRM1 PAM	CHO-K1 Ca ag	M1 PAM parental	M1 antag	CHO-K1 Ca antag
CC(O)(c1ccccc1)c1nc(-c2ccc3c(c2)OCO3)cs1 (configuration not stated)	.	.	.	.	.	.
COc1ccc2ccccc2c1CNC(C)c1ccccc1 (configuration not stated)	.	.	.	.	.	.
COc1cccc(NC(=O)Nc2cccs2)c1	.	.	.	.	.	.
CC(OC(=O)c1ccc2ncsc2c1)C(=O)Nc1cccc(Cl)c1 (configuration not stated)	.	.	.	.	32	.
O=C1OCCN1C(=O)[C@H]1[C@H](c2ccc(Cl)cc2)C(c2ccccc2)=NN1c1ccccc1	.	.	.	.	26	.
Cc1cccc(OCC(O)CN2CC3(C)CC2CC(C)(C)C3)c1 (configuration not stated)	.	.	.	.	.	.
CN(CC(=O)Nc1cccc(S(=O)(=O)N2CCOCC2)c1)CC(=O)Nc1ccc(Cl)c(C(F)(F)F)c1	.	.	.	.	42	.
NC(=O)c1ccc(NC(=O)CSc2nnc(-c3cccnc3)n2Cc2ccco2)cc1	.	.	.	.	.	.
O=C(Cn1nc(C(=O)O)c2ccccc2c1=O)Nc1cccc(S(=O)(=O)N2CCCCC2)c1	.	.	.	.	24.0	.
CCC(=O)c1cn(CC(=O)Nc2ccccc2)c2ccccc12	.	.	.	.	.	25
CCC(=O)/C=C1/Sc2ccccc2N1CC	.	.	.	.	.	.
COc1ccc(-n2c(C)nnc2SCC(=O)Nc2ccccc2F)cc1	.	.	.	.	.	.
Cn1c(COc2ccccc2O)[n+](C)c2ccccc21	.	.	.	.	.	.
COc1ccc(C2/C=C\CN(C(=O)CC(C)(C)C)CC(=O)N2Cc2ccc(F)cc2)cc1 (configuration not stated)	.	.	.	.	.	.
COc1ccc(CCNC(=O)C2CCC(=O)N(CC3CCCCC3)C2)cc1 (configuration not stated)	.	.	.	.	.	.
COc1ccccc1C(=O)C1CCCN(Cc2cccc(OCCO)c2)C1 (configuration not stated)	.	.	.	.	.	.
Cc1cc(Br)ccc1OCCCCN1CCCCC1	.	.	.	.	42.0	.
COc1ccc2occ(C(=O)c3coc4ccc(O)c(CN(C)C)c34)c2c1	.	.	.	.	20	.
CC1(C)CC(=O)c2ccc(OCc3ccc([N+](=O)[O-])cc3)cc2O1	.	.	.	.	.	30
COC(=O)c1sc(NC(=O)c2cc(-c3ccccc3)nc3ccccc23)c(C#N)c1C	.	.	.	.	.	.
CC1CCCN(S(=O)(=O)c2ccc(C(=O)NC(C)c3ccccc3)cc2)C1 (configuration not stated)	.	.	.	.	.	.
CC(NC(=O)CCn1nc(-c2ccc(Cl)cc2)ccc1=O)c1ccccc1 (configuration not stated)	.	.	.	.	.	.
NC(=O)c1ccsc1NC(=O)COC(=O)Cc1ccc(F)cc1	.	.	17	.	.	.
O=[N+]([O-])c1ccc(Cl)c(CN2CCN(c3ncccn3)CC2)c1	.	.	.	.	.	.
CCCNC(=O)N1CCN(Cc2ccco2)CC1	.	.	.	.	.	.
